# Experimental data from PubChem BioAssay.
# “And” between values parts separate entries of the source, which are not always exact repeats. Equal values may be shown once. The source made the active and inactive calls. Unless noted, how the calls were made is not given here.
# How the values were obtained:
# [1] = system: Aerobactin synthetase IucA (Klebsiella pneumoniae); test: inhibition of K. pneumoniae IucA enzyme – biochemical, Tocris library, absorbance (AID 1345561); conditions: purified IucA enzyme assay, absorbance (OD) read-out; stronger effect = lower value;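 tested at 8 µM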;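 further: 100% = enzyme without compound and 0% = no enzyme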
# [2] = viability loss with induced miR-34 in A549 – imaging, A549 dox-inducible miR-34, nuclei and caspase counts, primary screen (AID 1347080;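 active means compounds whose cell count with miR-34 switched on is under 0.7 times the count with it off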); conditions: A549 miR-34 inducible, Hoechst nuclei count, 48 h
# [3] = galactose survival enhancers in mitochondrial complex I cybrids – cell-based, galactose medium, ATP luminescence, primary screen (AID 1645843;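 active means z-score of at least 1.8 in each of two replicates, scored against plate mean and spread of sample wells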;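 further: positive z means more ATP and so rescue of galactose-driven cybrid death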); conditions: complex I mutant cybrid cells, 72 h, stronger effect = higher value
# [4] = compounds altering circadian rhythm period length – cell-based, LOPAC library, luminescence reporter (AID 2774); conditions: circadian reporter cells, at 7 µM, actives lie on both sides;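 further: values are relative to mean of DMSO wells on each plate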
# [5] = MELAS cybrid and Rieske KO viability enhancers – cell-based, MELAS cybrids, Rieske KO mouse fibroblasts, CellTiter-Glo, primary screen (AID 1508586;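 active means mean z-score across replicates of 1.96 or higher in either the MELAS or the Rieske mutant cell line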;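 further: z relative to plate mean and SD of compound and empty wells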); conditions: low glucose
# [6] = P. berghei load reduction in hepatocytes – cell-based, HepG2, luciferase luminescence, HepG2 viability, primary screen (AID 624349; in the data active means parasite load remaining mostly below about 12%, no sharp cut-off; inactive means mostly above about 10%;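 further: 100% = mean of DMSO negative control wells on the same plate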); conditions: P. berghei liver stage in HepG2, luciferase luminescence, concentration not given here; parasite load remaining: stronger effect = lower value; viability: measured here: HepG2 viability without parasites
# [7] = signal quenchers or enhancers, Cy5 substrate/SSB – biochemical, NIH Clinical Collection, E. coli SSB, artefact control for HCV NS3 helicase inhibitor project (AID 743268); conditions: Cy5-oligo bound E. coli SSB, fluorescence interference
# [8] = system: Hepatitis C virus NS3 helicase; test: blockers of NS3h binding to DNA – biochemical, fluorescence polarization, NIH Clinical Collection, primary screen (AID 743270); conditions: NS3 helicase binding to Cy5-dT15 DNA, stronger effect = higher value, concentration not given here
# [9] = biological target: Single-stranded DNA-binding protein (Escherichia coli (strain K12)) (UniProt P0AGE0); test: SSB-ssDNA binding inhibitors – biochemical, fluorescence polarization, NIH Clinical Collection, counter-screen for HCV NS3 helicase inhibitor project (AID 743271; in the data active means inhibition above about 28%); conditions: E. coli SSB-DNA binding, stronger effect = higher value, concentration not given here
# [10] = compounds distorting NS3 helicase fluorescence signal – biochemical, NIH Clinical Collection, artefact control for HCV NS3 helicase inhibitor project (AID 743272); conditions: fluorescence interference counterscreen, HCV NS3 helicase assay; stronger effect = lower value;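 further: HCV NS3 helicase with a Cy5 labelled single stranded DNA probe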
# [11] = system: Aerobactin synthetase IucA (Klebsiella pneumoniae hvKP1); test: IucA enzyme inhibition, primary screen, biochemical, Spectrum library (AID 1346200); conditions: malachite green pyrophosphate, A620, at 8 µM, stronger effect = lower value;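 further: 100% = wells without compound and 0% = wells lacking enzyme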
# [12] = measured here: relative caspase fold change +Dox/-Dox
# [13] = measured here: total cells with miR-34 induction, stronger effect = lower value
# [14] = measured here: total cells without miR-34 induction
# [15] = stronger effect = lower value, cell number ratio, induced over uninduced
structure (smiles),measurement,setting,value
NC=Nc1ccc2[nH]c3c(c2c1)C[C@@]1(O)C2Cc4ccc(O)c5c4[C@@]1(CCN2CC1CC1)[C@H]3O5,remaining activity,[1],121% (inactive)
same,fold change,[2]; stronger effect = lower value,0.975 (inactive)
same,fold change,[2]; [12],1.22
same,cell count,[2]; [13],9860
same,cell count,[2]; [14],10100
same,z-score,[3],-0.38 (inactive)
S=C=Nc1cccc(C2(N3CCCCC3)CCCCC2)c1,period change,[4],0.05 h (inactive)
same,remaining activity,[1],122% (inactive)
same,fold change,[2]; [15],0.942 (inactive)
same,fold change,[2]; [12],0.732
same,cell count,[2]; [13],9100
same,cell count,[2]; [14],9670
same,z-score,[3],0.62 (inactive)
OC12C3C4CC5C6C4C1C6C(C53)N2CCc1cccc(F)c1 (stereo not given),remaining activity,[1],98.4% (inactive)
same,fold change,[2]; [15],0.838 (inactive)
same,fold change,[2]; [12],1.86
same,cell count,[2]; [13],7940
same,cell count,[2]; [14],9480
same,z-score,[3],0.295 (inactive)
O=C(O)/C=C/CO,remaining activity,[1],109% (inactive)
same,fold change,[2]; [15],0.992 (inactive)
same,fold change,[2]; [12],0.9
same,cell count,[2]; [13],9440
same,cell count,[2]; [14],9510
same,z-score,[3],-0.335 (inactive)
CN1C2CCC1CC(OC(c1ccccc1)c1ccc(Cl)cc1)C2 (stereo not given),period change,[4],0.035 h (inactive)
same,remaining activity,[1],92.9% (inactive)
same,fold change,[2]; [15],0.909 (inactive)
same,fold change,[2]; [12],1.16
same,cell count,[2]; [13],4530
same,cell count,[2]; [14],4990
same,z-score,[3],-1.1 (inactive)
Cc1cccc(C(C)c2cnc[nH]2)c1C (stereo not given),remaining activity,[1],123% (inactive)
same,z-score,"[5]; MELAS cybrid survival, CellTiter-Glo 48 h, stronger effect = higher value",0.00954 (inactive) and -0.104 (inactive) and -0.218 (inactive)
same,z-score,"[5]; Rieske KO mouse fibroblast survival, CellTiter-Glo 72 h",0.0551 and -0.0823 and -0.0306
same,z-score,[3],-0.255 (inactive)
CC(=O)N1CC[N+](C)(C)CC1,remaining activity,[1],90.4% (inactive)
same,fold change,[2]; [15],0.94 (inactive)
same,fold change,[2]; [12],0.788
same,cell count,[2]; [13],9100
same,cell count,[2]; [14],9680
same,z-score,[3],0.25 (inactive)
O=C1/C(=C/c2ccccc2)C[C@@]2(O)C3Cc4ccc(O)c5c4[C@@]2(CCN3CC2CC2)[C@H]1O5,remaining activity,[1],97.5% (inactive)
same,fold change,[2]; stronger effect = lower value,1.1 (inactive)
same,fold change,[2]; [12],0.83
same,cell count,[2]; [13],919
same,cell count,[2]; [14],833
same,z-score,[3],-1.12 (inactive)
NCC(CS(=O)(=O)O)c1ccc(Cl)cc1 (stereo not given),remaining activity,[1],108% (inactive)
same,fold change,[2]; [15],0.961 (inactive)
same,fold change,[2]; [12],1.04
same,cell count,[2]; [13],9200
same,cell count,[2]; [14],9570
same,z-score,[3],0.475 (inactive)
CN(C(=O)Cc1ccccc1)C(CN1CCCC1)c1ccccc1 (stereo not given),remaining activity,[1],116% (inactive)
same,fold change,[2]; [15],0.952 (inactive)
same,fold change,[2]; [12],0.864
same,cell count,[2]; [13],8670
same,cell count,[2]; [14],9110
same,z-score,[3],0.03 (inactive)
Cc1cc(C)cc(C(=O)OC2CC3CCC(C2)N3C)c1 (stereo not given),remaining activity,[1],86.6% (inactive)
same,fold change,[2]; [15],0.914 (inactive)
same,fold change,[2]; [12],1.01
same,cell count,[2]; [13],8100
same,cell count,[2]; [14],8850
same,z-score,[3],-0.125 (inactive)
Oc1ccc2c3c1O[C@H]1c4[nH]c5ccccc5c4C[C@@]4(O)C(C2)N(CC2CC2)CC[C@]314,parasite load remaining,[6],46.5% (inactive)
same,viability,[6],62.3%
same,fluorescence ratio,[7],0.91 (inactive)
same,inhibition,[8],-1.19% (inactive)
same,inhibition,[9],-0.1% (inactive)
same,fluorescence ratio,[10],0.89 (inactive)
same,remaining activity,[1],101% (inactive)
same,fold change,[2]; stronger effect = lower value,1.03 (inactive)
same,fold change,[2]; [12],0.989
same,cell count,[2]; [13],8920
same,cell count,[2]; [14],8700
same,z-score,[3],0.53 (inactive)
C=C(C)CN1CC[C@]23c4c5ccc(O)c4O[C@H]2c2[nH]c4ccccc4c2C[C@@]3(O)C1C5,parasite load remaining,[6],2.83% (inactive)
same,viability,[6],29.3%
same,fluorescence ratio,[7],0.95 (inactive)
same,inhibition,[8],-1.97% (inactive)
same,inhibition,[9],1.97% (inactive)
same,fluorescence ratio,[10],0.93 (inactive)
same,remaining activity,[1],92% (inactive)
same,fold change,[2]; stronger effect = lower value,0.859 (inactive)
same,fold change,[2]; [12],0.814
same,cell count,[2]; [13],5020
same,cell count,[2]; [14],5850
same,z-score,[3],-0.785 (inactive)
CCCc1nc(C)c2c(=O)[nH]c(-c3cc(S(=O)(=O)N4CCN(CC)CC4)ccc3OCC)nn12,activity remaining,[11],111% (inactive)
CC(C)[C@@H]1CC[C@@H](C)C[C@H]1O,activity remaining,[11],95.9% (inactive)
Cc1cc2cc3c(C)cc(=O)oc3c(C)c2o1,activity remaining,[11],117% (inactive)
Nc1ncnc2c1ncn2C1O[C@H](COP(=O)(O)O)[C@@H](O)[C@H]1O (stereo not given in full),activity remaining,[11],98% (inactive)
O=C1C=C(O)c2ccccc2C1=O,activity remaining,[11],123% (inactive)
COc1cc(O)cc(/C=C/c2ccccc2)c1,activity remaining,[11],104% (inactive)
COc1cc2c(cc1OC)C(=O)OC2,activity remaining,[11],110% (inactive)
CO[C@@]12[C@@H]3NC3CN1C1=C(C(=O)C(N)=C(C)C1=O)[C@@H]2COC(N)=O (stereo not given in full),activity remaining,[11],95.4% (inactive)
CC(=O)/C(=C\c1ccccc1)CC(=O)O,activity remaining,[11],98.6% (inactive)
C=C[C@@](C)(O)CCC1C(=C)C[C@H](OC(C)=O)C2C(C)(C)CCCC12C (stereo not given in full),activity remaining,[11],118% (inactive)
CC(=O)OCC[C@H](C)CCC=C(C)C,activity remaining,[11],104% (inactive)
C/C=C\C1=C(C(=O)O)N2C(=O)C(NC(=O)C(N)c3ccc(O)cc3)C2SC1 (stereo not given),activity remaining,[11],115% (inactive)
C=CCc1ccc(OC(=O)c2ccccc2)c(OC)c1,activity remaining,[11],95.9% (inactive)
COc1c(O)cc(O)cc1O,activity remaining,[11],116% (inactive)
CC(=O)O[C@H]1CCC2(C)C3=C(CCC2C1(C)C)[C@@]1(C)CC[C@@H](C(C)CCC=C(C)C)[C@]1(C)CC3 (stereo not given in full),activity remaining,[11],109% (inactive)
O=C1OC2(c3ccc(O)cc3Oc3cc(O)ccc32)c2ccccc21,activity remaining,[11],111% (inactive)
CC(=O)O[C@H]1C[C@@H](O)C(C)(C)C2C[C@@H](OC(C)=O)[C@]3(C)C(CC[C@@]4(C)[C@H](c5ccoc5)OC(=O)C5OC543)[C@]21C (stereo not given in full),activity remaining,[11],104% (inactive)
CC1(C)OCC(C2OC(=O)C(O)=C2O)O1 (stereo not given),activity remaining,[11],87.7% (inactive)
O=C1[O][Bi][O]c2ccccc21,activity remaining,[11],107% (inactive)
CC(=O)O[C@@H]1C[C@@]2(C)C(CC[C@@H]2C(C)=O)C2CCC3=CC(=O)CC[C@]3(C)C21 (stereo not given in full),activity remaining,[11],88.2% (inactive)
CC12CC[C@H](CC1=O)C2(C)C,activity remaining,[11],104% (inactive)
COC(=O)C[C@H]1C(C)(C)C(=O)[C@@H]2CC3=C4CC(=O)O[C@@H](c5ccoc5)[C@]4(C)CCC3C1(C)C2=O (stereo not given in full),activity remaining,[11],102% (inactive)
COc1cc(-c2coc3cc(OC)c(OC)c(OC)c3c2=O)cc(OC)c1OC,activity remaining,[11],121% (inactive)
O=C(O)CN(CCN(CC(=O)O)CC(=O)O)CC(=O)O,activity remaining,[11],108% (inactive)
COc1cc(O)c2c(=O)c(O)c(-c3ccc(O)c(O)c3)oc2c1,activity remaining,[11],103% (inactive)
CCCCC1(COC(=O)CCC(=O)O)C(=O)N(c2ccccc2)N(c2ccccc2)C1=O,activity remaining,[11],110% (inactive)
O=c1cc(-c2ccccc2O)oc2cc(O)ccc12,activity remaining,[11],100% (inactive)
CN(C)c1ccc2nc3ccc(=[N+](C)C)cc-3sc2c1,activity remaining,[11],104% (inactive)
O=C(O)CN(CC(=O)O)Cc1cc2c(-c3ccccc3C(=O)O)c3cc(CN(CC(=O)O)CC(=O)O)c(=O)cc-3oc2cc1O,activity remaining,[11],113% (inactive)
O=c1c2cc(O)c(O)cc2oc2cc(O)c(C3O[C@H](CO)[C@H](O)[C@@H](O)[C@H]3O)c(O)c12 (stereo not given in full),activity remaining,[11],93.6% (inactive)
Cc1cccc(C)c1NC(=O)C1CCCCN1C (stereo not given),activity remaining,[11],123% (inactive)
NC(=O)c1ccc[n+]([C@@H]2O[C@H](COP(=O)([O-])OP(=O)(O)OC[C@H]3O[C@@H](n4cnc5c(N)ncnc54)[C@H](O)[C@@H]3O)[C@@H](O)[C@H]2O)c1,activity remaining,[11],108% (inactive)
COC1=C(O)C(=O)c2c(cc3oc(C(C)=O)c(O)c3c2O)C1=O,activity remaining,[11],108% (inactive)
CCOC(=O)c1c(C)cc(O)c(C=O)c1O,activity remaining,[11],97.7% (inactive)
Nc1nc2c(c(=O)[nH]1)N(C=O)C(CNc1ccc(C(=O)N[C@@H](CCC(=O)O)C(=O)O)cc1)CN2 (stereo not given in full),activity remaining,[11],104% (inactive)
